# Inconclusive results are not listed. Calls of active or inactive are those of the source.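 The calls were made as follows, unless noted: active = normalized viability below 100% at a tested concentration; inactive = the rest.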
# Experiments:
# [1] = viability loss in pontine glioma line – cell-based, SU-DIPG-XVII, MIPE5.0, CellTiter-Glo, qHTS, dose response (AID 1347060; cut-off not given, nearly all actives have AC50 up to about 26 µM;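 as to AC50: cells exposed to compound for 48 hours before viability readout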); details: CellTiter-Glo ATP luminescence
# [2] = viability loss in pontine glioma line – cell-based, SU-DIPG-XIII, MIPE4.0, CellTiter-Glo, qHTS, dose response (AID 1347061; cut-off not given, nearly all actives have AC50 up to about 37 µM;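 also: cells exposed to compound for 48 hours before readout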); details: CellTiter-Glo ATP luminescence
# [3] = viability loss in pontine glioma line – cell-based, SU-DIPG-XXV, MIPE5.0, CellTiter-Glo, qHTS, dose response (AID 1347065; cut-off not given, nearly all actives have AC50 up to about 26 µM;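 also: cells exposed to compound for 48 hours before ATP readout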); details: CellTiter-Glo ATP luminescence
# [4] = JHH-DIPG-1 glioma cell viability, MIPE5.0 library, CellTiter-Glo luminescence, qHTS (AID 1347067; cut-off not given, nearly all actives have AC50 up to about 26 µM;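 also: cells exposed to compound for 48 hours before readout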); details: JHH-DIPG-1 glioma viability, CellTiter-Glo ATP luminescence
# [5] = growth inhibition of DIPG cells – cell-based, MIPE5.0 library, qHTS (AID 1347068; cut-off not given, nearly all actives have IC50 up to about 30 µM;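 as to IC50: cells exposed to compound for 48 hours before viability readout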); details: SU-DIPG-XXV viability
# [6] = viability loss with induced miR-34 in A549 – imaging, A549 dox-inducible miR-34, nuclei and caspase counts, primary screen (AID 1347080;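 active = compounds whose cell count with miR-34 switched on is under 0.7 times the count with it off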); details: A549 miR-34 inducible, Hoechst nuclei count, 48 h
# [7] = compounds altering HSF1 focus formation in cells – imaging, Selleck Cancer Library (AID 1347162; in the data active = plate-normalised HSF1 focus index below about 0.46); details: human cells, HSF1 nuclear foci imaging, at 10 µM; SSMD: measured here: HSF1 foci SSMD mean; cell count: measured here: cell number; plate-normalised HSF1 focus index: stronger effect = lower value
# [8] = MELAS cybrid and Rieske KO viability enhancers – cell-based, MELAS cybrids, Rieske KO mouse fibroblasts, CellTiter-Glo, primary screen (AID 1508586;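 active = mean z-score across replicates of 1.96 or higher in either the MELAS or the Rieske mutant cell line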;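 also: z relative to plate mean and SD of compound and empty wells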); details: low glucose
# [9] = drug combination growth inhibition, ovarian cancer – cell-based, oncology-focused library, rucaparib conditional, profiling panel (AID 1508598); details: patient-derived ovarian cancer cells, CellTiter-Glo viability, 144 h, stronger effect = lower value
# [10] = viability loss in pontine glioma line – cell-based, JHH-DIPG-1, MIPE4.0, CellTiter-Glo, qHTS, dose response (AID 1347062; cut-off not given, nearly all actives have AC50 up to about 27 µM;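 also: cells exposed to compound for two days before readout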); details: JHH-DIPG-1 viability, CellTiter-Glo ATP luminescence
# [11] = viability loss in pontine glioma line – cell-based, SU-DIPG-IV, MIPE4.0, CellTiter-Glo, qHTS, dose response (AID 1347063; cut-off not given, nearly all actives have AC50 up to about 30 µM;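 also: compound exposure lasted 48 hours before the viability readout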); details: CellTiter-Glo ATP luminescence
# [12] = viability loss in pontine glioma line – cell-based, SU-DIPG-XIII, MIPE5.0, CellTiter-Glo, qHTS, dose response (AID 1347064; cut-off not given, nearly all actives have AC50 up to about 23 µM;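 also: cells exposed to compound for 48 hours before the viability read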); details: CellTiter-Glo ATP luminescence
# [13] = growth inhibition of DIPG cells – cell-based, MIPE4.0 library, CellTiter-Glo luminescence, qHTS (AID 1347066; cut-off not given, nearly all actives have AC50 up to about 30 µM;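 also: cells exposed to compound for 48 hours before readout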); details: SU-DIPG-VI viability, CellTiter-Glo ATP luminescence
# [14] = stronger effect = lower value, cell number ratio, induced over uninduced
# [15] = measured here: relative caspase fold change +Dox/-Dox
# [16] = measured here: total cells with miR-34 induction, stronger effect = lower value
# [17] = measured here: total cells without miR-34 induction
# [18] = MELAS cybrid survival, CellTiter-Glo 48 h, stronger effect = higher value
# [19] = Rieske KO mouse fibroblast survival, CellTiter-Glo 72 h
# [20] = at 0.000305 µM, OCI-C5x cells, with rucaparib 10 µM, 100% = cells with rucaparib alone
# [21] = at 0.000305 µM, OCI-C5x cells, without rucaparib
# [22] = at 0.000305 µM, OCI-P5x cells, with rucaparib 20 µM, 100% = cells with rucaparib alone
# [23] = at 0.000305 µM, OCI-P5x cells, without rucaparib
# [24] = at 0.00122 µM, OCI-C5x cells, with rucaparib 10 µM, 100% = cells with rucaparib alone
# [25] = at 0.00122 µM, OCI-C5x cells, without rucaparib
# [26] = at 0.00122 µM, OCI-P5x cells, with rucaparib 20 µM, 100% = cells with rucaparib alone
# [27] = at 0.00122 µM, OCI-P5x cells, without rucaparib
# [28] = at 0.00488 µM, OCI-C5x cells, with rucaparib 10 µM, 100% = cells with rucaparib alone
# [29] = at 0.00488 µM, OCI-C5x cells, without rucaparib
# [30] = at 0.00488 µM, OCI-P5x cells, with rucaparib 20 µM, 100% = cells with rucaparib alone
# [31] = at 0.00488 µM, OCI-P5x cells, without rucaparib
# [32] = at 0.0195 µM, OCI-C5x cells, with rucaparib 10 µM, 100% = cells with rucaparib alone
# [33] = at 0.0195 µM, OCI-C5x cells, without rucaparib
# [34] = at 0.0195 µM, OCI-P5x cells, with rucaparib 20 µM, 100% = cells with rucaparib alone
# [35] = at 0.0195 µM, OCI-P5x cells, without rucaparib
# [36] = at 0.0781 µM, OCI-C5x cells, with rucaparib 10 µM, 100% = cells with rucaparib alone
# [37] = at 0.0781 µM, OCI-C5x cells, without rucaparib
# [38] = at 0.0781 µM, OCI-P5x cells, with rucaparib 20 µM, 100% = cells with rucaparib alone
# [39] = at 0.0781 µM, OCI-P5x cells, without rucaparib
# [40] = at 0.313 µM, OCI-C5x cells, with rucaparib 10 µM, 100% = cells with rucaparib alone
# [41] = at 0.313 µM, OCI-C5x cells, without rucaparib
# [42] = at 0.313 µM, OCI-P5x cells, with rucaparib 20 µM, 100% = cells with rucaparib alone
# [43] = at 0.313 µM, OCI-P5x cells, without rucaparib
# [44] = at 1.25 µM, OCI-C5x cells, with rucaparib 10 µM, 100% = cells with rucaparib alone
# [45] = at 1.25 µM, OCI-C5x cells, without rucaparib
# [46] = at 1.25 µM, OCI-P5x cells, with rucaparib 20 µM, 100% = cells with rucaparib alone
# [47] = at 1.25 µM, OCI-P5x cells, without rucaparib
# [48] = at 5 µM, OCI-C5x cells, with rucaparib 10 µM, 100% = cells with rucaparib alone
# [49] = at 5 µM, OCI-C5x cells, without rucaparib
# [50] = at 5 µM, OCI-P5x cells, with rucaparib 20 µM, 100% = cells with rucaparib alone
# [51] = at 5 µM, OCI-P5x cells, without rucaparib
compound,measurement,setting,value
CN1CCN(CCOc2cc(OC3CCOCC3)c3c(Nc4c(Cl)ccc5c4OCO5)ncnc3c2)CC1,outcome,[1],inactive
same,outcome,[2],inactive
same,outcome,[3],inactive
same,outcome,[4],inactive
same,outcome,[5],inactive
same,fold change,[6]; [14],0.876 (inactive)
same,fold change,[6]; [15],1
same,cell count,[6]; [16],1170
same,cell count,[6]; [17],1330
same,SSMD,[7],-0.947
same,cell count,[7],7430
same,plate-normalised HSF1 focus index,[7],0.94 (inactive)
same,z-score,[8]; [18],0.931 (inactive)
same,z-score,[8]; [19],-0.384
same,viability,[9]; [20],98.7% (active)
same,viability,[9]; [21],98.5% (active)
same,viability,[9]; [22],98.8% (active)
same,viability,[9]; [23],104% (inactive)
same,viability,[9]; [24],107% (inactive)
same,viability,[9]; [25],98.2% (active)
same,viability,[9]; [26],102% (inactive)
same,viability,[9]; [27],90.6% (active)
same,viability,[9]; [28],97.5% (active)
same,viability,[9]; [29],94.4% (active)
same,viability,[9]; [30],102% (inactive)
same,viability,[9]; [31],91.3% (active)
same,viability,[9]; [32],107% (inactive)
same,viability,[9]; [33],94.6% (active)
same,viability,[9]; [34],96.6% (active)
same,viability,[9]; [35],89% (active)
same,viability,[9]; [36],105% (inactive)
same,viability,[9]; [37],94.2% (active)
same,viability,[9]; [38],82.4% (active)
same,viability,[9]; [39],83% (active)
same,viability,[9]; [40],104% (inactive)
same,viability,[9]; [41],95.8% (active)
same,viability,[9]; [42],69% (active)
same,viability,[9]; [43],72.2% (active)
same,viability,[9]; [44],91.7% (active)
same,viability,[9]; [45],87.9% (active)
same,viability,[9]; [46],58.9% (active)
same,viability,[9]; [47],64.4% (active)
same,viability,[9]; [48],32.8% (active)
same,viability,[9]; [49],53.2% (active)
same,viability,[9]; [50],5.51% (active)
same,viability,[9]; [51],52.2% (active)
O=C(Cc1ccc(-c2ccc(OCCN3CCOCC3)cc2)cn1)NCc1ccccc1,AC50,[1],118 nM (active)
same,AC50,[10],59 nM (active)
same,AC50,[11],11.8 nM (active)
same,AC50,[12],661 nM (active)
same,AC50,[3],118 nM (active)
same,AC50,[13],1050 nM (active)
same,AC50,[4],132 nM (active)
same,IC50,[5],525 nM (active)
same,fold change,[6]; [14],1.21 (inactive)
same,fold change,[6]; [15],0.488
same,cell count,[6]; [16],1530
same,cell count,[6]; [17],1260
same,SSMD,[7],2.71
same,cell count,[7],6240
same,plate-normalised HSF1 focus index,[7],1.14 (inactive)
same,z-score,[8]; [18],1.14 (inactive)
same,z-score,[8]; [19],-0.489
same,viability,[9]; [20],106% (inactive)
same,viability,[9]; [21],114% (inactive)
same,viability,[9]; [22],109% (inactive)
same,viability,[9]; [23],106% (inactive)
same,viability,[9]; [24],111% (inactive)
same,viability,[9]; [25],124% (inactive)
same,viability,[9]; [26],108% (inactive)
same,viability,[9]; [27],108% (inactive)
same,viability,[9]; [28],112% (inactive)
same,viability,[9]; [29],109% (inactive)
same,viability,[9]; [30],105% (inactive)
same,viability,[9]; [31],96.7% (active)
same,viability,[9]; [32],101% (inactive)
same,viability,[9]; [33],58.9% (active)
same,viability,[9]; [34],85.3% (active)
same,viability,[9]; [35],29.6% (active)
same,viability,[9]; [36],62.9% (active)
same,viability,[9]; [37],50.7% (active)
same,viability,[9]; [38],69.5% (active)
same,viability,[9]; [39],23.9% (active)
same,viability,[9]; [40],40.7% (active)
same,viability,[9]; [41],33.9% (active)
same,viability,[9]; [42],58.7% (active)
same,viability,[9]; [43],18.5% (active)
same,viability,[9]; [44],46.4% (active)
same,viability,[9]; [45],34.1% (active)
same,viability,[9]; [46],58.9% (active)
same,viability,[9]; [47],17.4% (active)
same,viability,[9]; [48],50.3% (active)
same,viability,[9]; [49],32.6% (active)
same,viability,[9]; [50],49.4% (active)
same,viability,[9]; [51],15.3% (active)
